Screening data: PubChem BioAssay, National Center for Advancing Translational Sciences (NCATS)
VACV Venus inh = qHTS for Stage-Specific Inhibitors of Vaccinia Orthopoxvirus: Venus Reporter Primary qHTS; Vaccinia virus Venus reporter expression, fluorescence; Potency, µM (highest dose often 36.5 µM), usual class: inhibitors; 0.46% of 330,000 active; AID 720580, 2013; calls by dose curve; tested in A549 cells; also: nearly all actives have a fitted effect of over 30% in size
Lassa entry inh = qHTS for Inhibitors of binding or entry into cells for Lassa Virus. Potency, µM (highest dose often 37.9 µM), actives largely listed as inhibitors. 1.2% of 300,000 active. Lassa virus pseudotype entry inhibition, cell reporter; calls by dose curve; tested in HEK293 cells; also: nearly all actives have a fitted effect of over 50% in size
Marburg entry inh = qHTS for inhibitors of binding or entry into cells for Marburg Virus; Marburg virus pseudotyped entry inhibition, cell reporter; Potency, µM (titrated, usually from 37.8 µM), most hits filed as inhibitors; 1.8% of 300,000 active; AID 540276, 2011; calls by dose curve; tested in HEK293 cells
Vaccinia mCherry = qHTS for Stage-Specific Inhibitors of Vaccinia Orthopoxvirus: mCherry Reporter Primary qHTS. Potency, µM (highest dose often 36.5 µM), usual class: inhibitors. Vaccinia virus mCherry reporter infection, fluorescence. AID 720579, 2013. 0.63% of 310,000 active; calls by dose curve; tested in A549 cells; also: nearly all actives have a fitted effect of over 35% in size
HCV inh = qHTS Assay for Inhibitors of Hepatitis C Virus (HCV). Huh7.5.1 HCVcc-Cre infection, luciferase reporter, 44 h. Potency, µM (titrated, usually from 41.8 µM), most hits filed as inhibitors. 3.4% of 340,000 active; active = well fitted inhibition curve with a large enough effect; inconclusive = small, poorly fitted or top-dose-only effect, or another doubt; inactive = no such curve, though single readings can be large or run the other way
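Infectious HCV cell culture screen: compound-treated cells (1,000/well, pre-plated 4 h) are infected with HCVcc-Cre at roughly 0.5 moi and grown 44 h. Infection is quantified by luciferase signal after 15 min substrate incubation at room temperature.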
Of the large screens only hits and unclear results are named; the others gave an inactive call; ! = not confirmed by another sample. Only some compounds are listed: those with a hit (about 4.6% of all), similar ones and a draw of the others.

O=S(=O)(CS(=O)(=O)c1ccccc1)c1ccccc1	none
COc1cccc(CNC(=O)c2ccc(NC(=O)N3CCCCc4ccccc43)cc2)c1OC	none (no result: Marburg entry inh, HCV inh)
CCCCC[C@H]1C[C@@H](CC#CCN2CCOCC2)C(=O)O1	none (no result: VACV Venus inh, Lassa entry inh, Vaccinia mCherry, HCV inh)
O=C(NCCc1csc(-c2ccc(Cl)cc2)n1)c1ccco1	HCV inh 11µM (no result: Marburg entry inh)
COC(=O)C1=C(N)Oc2cc(N(C)C)ccc2C1c1ccccc1OC (configuration not stated)	VACV Venus inh inconclusive, Lassa entry inh inconclusive, Marburg entry inh inconclusive, Vaccinia mCherry inconclusive, HCV inh 6.3µM
O=C(O)c1ccc(/C=N/O)cc1	none
CCCC[C@H]1CN2[C@H](c3ccc(Br)cc3)[C@H](C)CC[C@H]2C(=O)O1	none (no result: VACV Venus inh, Lassa entry inh, Vaccinia mCherry, HCV inh)
CCOc1ccc(C(=O)NCC(c2ccc3c(c2)OCO3)N2CCN(c3ccccc3F)CC2)cc1 (configuration not stated)	Lassa entry inh inconclusive (no result: Marburg entry inh, HCV inh)
CCOc1nc(Nc2ccc(F)cc2)nc(N2CCN(c3ccc(OC)cc3)CC2)n1	none (no result: Vaccinia mCherry)
O=C(c1ccc([N+](=O)[O-])s1)N1CCCc2ccccc21	VACV Venus inh inconclusive, Lassa entry inh inconclusive, Marburg entry inh inconclusive, Vaccinia mCherry 10µM, HCV inh inconclusive
CCN(CC)CCN(Cc1cc2ccc(C)cc2[nH]c1=O)C(=S)Nc1ccccc1C(=O)OC	VACV Venus inh inconclusive, Lassa entry inh inconclusive, Marburg entry inh 2µM, Vaccinia mCherry inconclusive, HCV inh inconclusive
Cc1ccccc1-n1nc(C(=O)c2cccs2)cc(-c2nc3ccccc3[nH]2)c1=N	Marburg entry inh inconclusive, HCV inh 10µM (no result: VACV Venus inh, Vaccinia mCherry)
CN(C)S(=O)(=O)c1cccc(-c2cn3cc(Cl)ccc3n2)c1	Marburg entry inh inconclusive, HCV inh inconclusive (no result: VACV Venus inh, Vaccinia mCherry)
NC(=O)c1c(Br)n(C2OC(CO)C(O)C2O)c2ncnc(N)c12 (configuration not stated)	VACV Venus inh inconclusive, Lassa entry inh inconclusive, Marburg entry inh inconclusive, Vaccinia mCherry 11µM, HCV inh inconclusive
COc1ccc(NS(=O)(=O)c2ccc(NC(=O)Cc3cccs3)cc2)cc1	Lassa entry inh inconclusive, Marburg entry inh inconclusive, Vaccinia mCherry inconclusive
Cc1ccc(-c2csc3nnc(SCC(=O)NCc4ccc5c(c4)OCO5)n23)cc1	HCV inh 6.31µM (no result: VACV Venus inh, Vaccinia mCherry)
O=C(Nc1ccc2oc(-c3cccnc3)nc2c1)c1ccc(-c2ccccc2OC(F)(F)F)o1	Lassa entry inh inconclusive (no result: Marburg entry inh, HCV inh)
Cc1nc2ccccc2c(N)c1C(=O)/C=C/c1ccccc1	VACV Venus inh inconclusive, Lassa entry inh 10µM, Marburg entry inh inconclusive, Vaccinia mCherry 16µM, HCV inh 11µM
CCCCNc1c(-c2ccc(OC)c(SC(C)CC)c2)nc2cc(C)ccn12 (configuration not stated)	VACV Venus inh inconclusive, Vaccinia mCherry 25.1µM, HCV inh 7.08µM (no result: Lassa entry inh, Marburg entry inh)
O=C(O)Cn1c(COc2ccc(Cl)cc2)nc2ccccc21	none (no result: VACV Venus inh, Lassa entry inh, Marburg entry inh, Vaccinia mCherry)
CCN1/C(=C/c2ccc3cc(C)ccc3[n+]2CC)Sc2ccccc21	Lassa entry inh 5.2µM, Marburg entry inh 1µM, HCV inh 1.6µM (no result: VACV Venus inh, Vaccinia mCherry)
COc1ccc(/C=C/C(=O)NC(=S)NNC(=O)c2ccco2)cc1	VACV Venus inh inconclusive, Lassa entry inh 4.5µM, Marburg entry inh inconclusive, HCV inh inconclusive (no result: Vaccinia mCherry)
C/C=C/COC(=O)c1[nH]c2c(c1C)C(=O)CC(c1ccc(N(C)C)cc1)C2 (configuration not stated)	HCV inh 5.6µM (no result: Lassa entry inh, Marburg entry inh)
O=S(=O)(c1ccccc1)[C@@]1(c2ccc(Br)cc2)C[C@@H]2ON=C(c3cccc(Br)c3)[C@@H]2C1	none (no result: Lassa entry inh, Marburg entry inh)
COc1ccc(OC)c([C@H]2C(C(=O)c3sc(C)nc3C)=C(O)C(=O)N2CCN2CCOCC2)c1	none (no result: VACV Venus inh, Lassa entry inh, Vaccinia mCherry, HCV inh)
CC(=O)c1c(C)oc2c(Br)cc(NS(=O)(=O)c3ccc(Br)cc3)cc12	none (no result: Marburg entry inh, HCV inh)
CC(C)c1c(C(=O)N/N=C/c2cccc(OCc3ccccc3)c2)nnn1-c1nonc1N	Lassa entry inh inconclusive, Marburg entry inh inconclusive, HCV inh inconclusive
Cc1ccccc1CCNC(=O)c1ccc(Cl)c(S(=O)(=O)N2CC(C)OC(C)C2)c1 (configuration not stated)	VACV Venus inh inconclusive, Marburg entry inh inconclusive, HCV inh 7.9µM
CCOC(=O)/C(C)=N/NC(C)=O	none (no result: VACV Venus inh, Lassa entry inh, Vaccinia mCherry, HCV inh)
Cc1ccccc1CN1[C@H](C)[C@H](c2ccccc2)OCCS1(=O)=O	none (no result: Lassa entry inh, Marburg entry inh, HCV inh)
CN(C)c1ccc(NC(=O)CSc2nc(N)c(C(=O)Nc3ccc(N(C)C)cc3)s2)cc1	VACV Venus inh 4µM, Lassa entry inh inconclusive, Marburg entry inh inconclusive, Vaccinia mCherry 4µM, HCV inh 10µM
COc1ccc(/C=C/C(=O)c2c(O)cc(C)oc2=O)c(OC)c1	HCV inh 11µM
Cc1cc(C(=O)NC2CCCc3c2cnn3-c2ccc(C)c(C)c2)n(C)n1 (configuration not stated)	HCV inh 8.9µM (no result: VACV Venus inh, Lassa entry inh, Marburg entry inh, Vaccinia mCherry)
CNC(=O)Oc1cccc(-c2cn3cc(Cl)ccc3n2)c1	Lassa entry inh inconclusive, Marburg entry inh 2.8µM, HCV inh inconclusive
CCOC(=O)Cc1csc(N/N=C/c2cccc([N+](=O)[O-])c2)n1	HCV inh inconclusive
C=CCN1c2ccccc2[C@]23CCC(=O)N(CCCOC(C)C)C2=NC(C(=O)OC)=C(C(=O)OC)[C@H]13	none (no result: VACV Venus inh, Lassa entry inh, Vaccinia mCherry, HCV inh)
COc1ccc(C(=O)NCc2cc(C)nc3ccccc23)cc1OC	Marburg entry inh inconclusive, HCV inh inconclusive
NC(=S)N/N=C/c1ncc(C(F)(F)F)cc1Cl	Lassa entry inh inconclusive, Marburg entry inh inconclusive, Vaccinia mCherry 1.4µM, HCV inh 5.6µM
CN(C)CCCNS(=O)(=O)c1ccc(-n2nnc3ccccc32)c([N+](=O)[O-])c1	Marburg entry inh inconclusive, HCV inh 17.8µM
CCn1ncc(Br)c1C(=O)Nc1ccc(C(C)C)cc1	Marburg entry inh 13µM, HCV inh inconclusive
COc1cc(C2c3cc4c(cc3CC3COC(=O)C32)OCO4)cc(OC)c1OC (configuration not stated)	VACV Venus inh inconclusive, HCV inh inconclusive (no result: Lassa entry inh, Marburg entry inh)
COc1ccc(N(CN2C(=O)[C@@H]3[C@@H](C2=O)[C@H]2C=C[C@@H]3C2)C(=O)c2ccco2)cc1	none (no result: VACV Venus inh, Lassa entry inh, Vaccinia mCherry, HCV inh)
COc1ccccc1CNC(=O)c1cc2c(C)nn(Cc3ccc(F)cc3)c2s1	Marburg entry inh inconclusive, HCV inh 7.08µM (no result: Vaccinia mCherry)
CCCS(=O)(=O)NCc1c(C)ncc2c1CCN(C(=O)c1ccc3[nH]c4c(c3c1)CCCC4)C2	none (no result: Lassa entry inh, Marburg entry inh, HCV inh)
CCc1ccc(Cn2c(CNS(=O)(=O)c3ccc4c(c3)CCCC4)nc3cccnc32)cc1	none (no result: Marburg entry inh, HCV inh)
CCc1nnc(NC(=O)c2ccc(Cl)c(S(=O)(=O)N3CCc4ccccc4C3)c2)s1	HCV inh inconclusive
Cc1cc(C)c(C(=O)/C=C/c2cccc3ccccc23)c(=O)[nH]1	VACV Venus inh 8.91µM, Lassa entry inh 6.31µM, Marburg entry inh inconclusive, Vaccinia mCherry 5.01µM, HCV inh 11.2µM
CC(C)c1ccc(CCNC(=O)c2ccc([N+](=O)[O-])cc2)cc1	Lassa entry inh inconclusive, Marburg entry inh inconclusive, HCV inh 11µM
Cc1ccc2nc(NC(=O)C3CCN(S(=O)(=O)c4cccnc4)CC3)sc2c1	Vaccinia mCherry inconclusive, HCV inh inconclusive (no result: Lassa entry inh, Marburg entry inh)
Cc1cc(C)cc(N(CC(=O)NC2CCCCC2)C(=O)CCCC(=O)Nc2ccccn2)c1	Lassa entry inh inconclusive, Marburg entry inh inconclusive
Cc1cccc(CS(=O)(=O)c2ncc(Cl)c(C(=O)Nc3nc4ccc(F)cc4s3)n2)c1	VACV Venus inh inconclusive, Lassa entry inh inconclusive, Vaccinia mCherry inconclusive (no result: HCV inh)
COc1ccc(C2CC(=O)c3cnc4c(-c5ccc(F)cc5)c(C)nn4c3C2)cc1OC (configuration not stated)	VACV Venus inh inconclusive, Vaccinia mCherry inconclusive (no result: HCV inh)
Cc1ccc(C2=NN(S(=O)(=O)c3ccccc3)C(c3ccco3)C2)cc1 (configuration not stated)	HCV inh 12.6µM (no result: VACV Venus inh, Lassa entry inh, Marburg entry inh, Vaccinia mCherry)
O=C(CSc1nc2ccccc2nc1Cc1ccc(Cl)cc1)N1CCCCC1	Lassa entry inh inconclusive (no result: Marburg entry inh, HCV inh)
N=C1Sc2ccccc2C2=NCCCN12	Marburg entry inh 1.6µM (no result: VACV Venus inh, Lassa entry inh, Vaccinia mCherry, HCV inh)
